In the supplement of paper PMC6555819:

How the values were obtained:
Experiment in all cases: PBM binding z-score (relative to random genomic background probes); higher = stronger binding; sequences stand for … in GC…GCGATTGACAGCGTAGAATGAAGG
[1] = system: FXR:RXRa (NR concentration 270 nM, RXRa partner concentration 90 nM)
Procedure, shortened: (§1)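 Custom Agilent 4×180K protein-binding microarrays carried double-stranded probes, each with a 34-nt variable region. These regions held direct-repeat seeds, single-nucleotide variants, half-site ablations and random human genomic background sequences. Ligand-free nuclear receptor dimers were incubated on the arrays for 1 h, antibodies against each partner (one per run) detected binding, and scanned fluorescence was regression-normalized. Binding z-scores take the random background probes as reference.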

[2] = system: LXRa:RXRa (NR concentration 270 nM, RXRa partner concentration 90 nM)
Procedure, shortened: as §1

[3] = system: LXRa homodimer (NR concentration 270 nM)
Procedure, shortened: as §1

[4] = system: LXRb:RXRa (NR concentration 270 nM, RXRa partner concentration 90 nM)
Procedure, shortened: as §1

[5] = system: LXRb homodimer (NR concentration 270 nM)
Procedure, shortened: as §1

[6] = system: PPARa:RXRa (NR concentration 270 nM, RXRa partner concentration 90 nM)
Procedure, shortened: as §1

[7] = system: PPARg:RXRa 270nM:90nM, anti-RXR (NR concentration 270 nM, RXRa partner concentration 90 nM)
Procedure, shortened: as §1

[8] = system: PPARg:RXRa 30nM:10nM, anti-RXR (NR concentration 30 nM, RXRa partner concentration 10 nM)
Procedure, shortened: as §1

[9] = system: PPARg:RXRa 90nM:30nM, anti-RXR (NR concentration 90 nM, RXRa partner concentration 30 nM)
Procedure, shortened: as §1

[10] = system: PPARg:RXRa DBDmut IVT, anti-RXR (DBD mutation: RXRa K156A/R161A, NR concentration 270 nM, RXRa partner concentration 90 nM)
Procedure, shortened: as §1

[11] = system: PPARg:RXRa IVT, anti-PPARg (NR concentration 270 nM, RXRa partner concentration 90 nM)
Procedure, shortened: as §1

[12] = system: PPARg DBDmut:RXRa IVT, anti-PPARg (DBD mutation: PPARg1 K132A/R137A, NR concentration 270 nM, RXRa partner concentration 90 nM)
Procedure, shortened: as §1

[13] = system: PPARg DBDmut IVT, anti-PPARg (DBD mutation: PPARg1 K132A/R137A, NR concentration 270 nM)
Procedure, shortened: as §1

[14] = system: PPARg homodimer (NR concentration 180 nM)
Procedure, shortened: as §1

[15] = system: PXR:RXRa (NR concentration 270 nM, RXRa partner concentration 90 nM)
Procedure, shortened: as §1

[16] = system: PXR homodimer (NR concentration 270 nM)
Procedure, shortened: as §1

[17] = system: RARa:RXR (NR concentration 270 nM, RXRa partner concentration 90 nM)
Procedure, shortened: as §1

[18] = system: RARa homodimer (NR concentration 270 nM)
Procedure, shortened: as §1

[19] = system: PPARg:RXRa (NR concentration 180 nM, RXRa partner concentration 90 nM)
Procedure, shortened: as §1

[20] = system: RARb:RXRa (NR concentration 270 nM, RXRa partner concentration 90 nM)
Procedure, shortened: as §1

Sequence | PBM binding z-score [1] | PBM binding z-score [2] | PBM binding z-score [3] | PBM binding z-score [4] | PBM binding z-score [5] | PBM binding z-score [6] | PBM binding z-score [7] | PBM binding z-score [8] | PBM binding z-score [9] | PBM binding z-score [10] | PBM binding z-score [11] | PBM binding z-score [12] | PBM binding z-score [13] | PBM binding z-score [14] | PBM binding z-score [15] | PBM binding z-score [16] | PBM binding z-score [17] | PBM binding z-score [18] | PBM binding z-score [19] | PBM binding z-score [20]
TTATCAAGGTGAAAGGTCGTTGATGCACGCCTTG | 3.92 | 3.41 | 0.476 | 2.84 | 0.104 | 5.86 | 9.22 | 9.21 | 11 | 4.86 | 6.15 | 1.25 | 1.43 | 2.37 | 3.99 | 0.766 | 5.9 | 0.465 |  | 
CGAACTTGGTCACCAGGACAGTGAAGAGGTTGGA | 0.102 | -0.231 | -0.0617 | -0.452 | -0.791 | 0.239 | 0.47 | -0.456 | -0.143 | 1.74 | 2.17 |  | -0.841 | 0.157 | -0.0595 | -0.183 | 0.344 | -0.448 | 0.758 | 1.38
CGTCGAAGGTCAATGCTAGGTCAGTGAAAGCATT | 6.95 | 5.54 | 2.6 | 4.32 | 0.906 | 5.41 | 4.82 | 1.4 | 3.63 | 2.56 | 3.93 | -0.174 | -1.09 | 4.55 | 4.73 | 0.726 | 6.43 | 0.867 |  | 5.19
CAAACTAGGTCAAGGTCAAATTCGGTTTGTGCCA | 6.94 | 5.69 | 5.04 | 5.06 | 2.23 | 6.07 | 7.8 | 6.71 | 8.35 | 8.72 | 8.78 | 2.45 | 3.07 | 4.71 | 5.45 | 2.83 | 5.82 | 2.26 |  | 5.09
CCTTACGGGTCAGGAGGTTATAGCACGACGAGCG | 4.11 | 3 | 0.272 | 2.52 | -0.12 | 4.49 | 4.07 | 1.19 | 2.57 | 1.26 | 2.77 | 0.0175 | -0.373 | 1.97 | 2.86 | 0.19 | 4.14 | 0.79 |  | 3.63
ATATGTAGGTAAGGGTCATTCAGAAAGTAGGGAA | 4.33 | 4.17 | 1.56 | 4.24 | 1.45 | 5.52 | 6.82 | 4.58 | 6.85 | 5.88 | 6.35 |  | 2.93 | 3.52 | 3.78 | 1.25 | 4.55 | 2.02 | 7.89 | 3.61
ATACGTAGGTTAGGGTCATTCAGAAAGTAGGGAA | 4.93 | 3.99 | 1.16 | 4.2 | 1.26 | 4.88 | 3.41 | 1.32 | 2.77 | 0.761 | 2.44 |  | 0.669 | 3.09 | 4.27 | 1.89 | 4.85 | 1.86 | 2.96 | 3.39
CGTCCAAGGTCAATGTTAGGTCAGTGAAAGCATT | 6.44 | 5.88 | 2.85 | 4.38 | 1.35 | 5.51 | 4.66 | 0.937 | 3.1 | 2.85 | 3.43 | -0.0958 | -0.256 | 3.57 | 4.77 | 1.6 | 5.78 | 1.18 |  | 
ATATGTAGGGTAGGGTCATTCAGAAAGTAGGGAA | 4.09 | 4.09 | 2.32 | 5.19 | 4.59 | 5.28 | 5.53 | 3.19 | 4.91 | 6.28 | 5.96 |  | 4.11 | 2.93 | 4.39 | 2.67 | 4.44 | 2.33 | 7.32 | 3.21
